Experimental data taken from the supplement of paper PMC10338343.
± gives the standard deviation.

Test system: MILI (PIWIL2) piRISC loaded with L1MC piRNA (26 nt)
Assay: pre-steady-state target cleavage rate (min^-1); guide: L1MC piRNA 5'p-UAACUAAAUACUAUGCAAGCUGUAGG; MIWI and MILI are mouse PIWI proteins and EfPiwi is from a freshwater sponge; tags in brackets are library labels; higher = faster piRNA-guided slicing of the target
Details: auxiliary factor: 500 nM mouse GTSF1
In short: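 Cleave-'n-Seq: a transcribed, DNA-blocked target RNA library (0.1 nM) was mixed with 1 nM active affinity-purified piRISC carrying one synthetic guide, with or without 500 nM GTSF1 partner protein, in HEPES–potassium acetate buffer at 33 °C for 0–8 or 0–960 min. Uncleaved targets were sequenced and normalised to depth and to weakly complementary targets. Three trials were pooled, and k3 was capped at 0.0001 min^-1. The pre-steady-state cleavage rate came from a burst-and-steady-state fit.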

Sequence	pre-steady-state target cleavage rate
UCCUGGAACAGCUUGCAUUGUAUUAAGUUA	0.163 ± 0.026
UCCUGGAUGUCGAUGCAUAGUAAUAAGUUA	0.00446 ± 0.0033
UCCUGGUACAGCUUGCAUAAGUAUUUAGUUA	0.00838 ± 0.0052
UCCUGGUACAGCUUGCAUAGUAAAUAGAAA	0.081 ± 0.025
UCCUGGAUGACGAUGCAUAGUAUUUAGAAA	0.139 ± 0.035
UCCUGGAACAGCUUGCAUAGUAAAAAGUAA	0.076 ± 0.022
UCCUGGAUGUCGUUGCAUAGUAUUUAUUUA	0.0344 ± 0.011
UCCUGGAUGUCGAAGCAUAGUCUUUAGUUA	0.0102 ± 0.0051
UCCUGGAACAGCUUGCAUAGUAUAUACAAA	0.0873 ± 0.03
UCCUGGAUCAGCUUGCAUAGCUAUUUAGUUA	0.00402 ± 0.004
UCCUGGAUGAGCUUGCAUAGUAUUAUCUUA	0.00985 ± 0.0048
UCCUGGAUGUGCUUGCAUAGUAUUUAGAUA	0.0576 ± 0.014
